# TDP43 rescue: TDP-43 toxicity inhibition in yeast; TDP-43 expressing yeast growth rescue, BacTiter-Glo, 24 h; Potency, µM (doses to about 46.1 µM), for inactives: at the top dose growth rescue (activation), hits mostly activators; 1.8% of 410,000 active; AID 652104; also: % of control where 0% means no effect; nearly all actives have a fitted effect of over 50% in size
#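 Luminescence from BacTiter-Glo reports growth of TDP-43-expressing yeast after 24 hr at 30 deg C with compound. Cells were raffinose-pregrown to mid-log, then seeded in galactose medium at OD600=0.02.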
# Abeta yeast res: compounds reversing amyloid beta toxicity in yeast; AID 1347071; 0.063% of 410,000 active; Potency, µM (highest dose often 46.1 µM), usual class: activators; yeast expressing A-beta42, growth rescue, OD600, 48 h; response scale: 0% DMSO, 100% iron-clioquinol control; also: nearly all actives have a fitted effect of over 55% in size
#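 Growth rescue measured by 600 nm absorbance after 48 h yeast culture at 30 C with compound. Values normalized between DMSO and an equimolar ferric chloride plus clioquinol control.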
# FUS yeast rescue: suppressors of FUS proteinopathy in yeast; S. cerevisiae FUS-expressing, growth rescue, OD600, 24 h; Potency, µM (series often up to 76.6 µM), hits mostly activators; 0.24% of 390,000 active;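 also: plate controls were DMSO vehicle for no effect and reference control for full effect; nearly all actives have a fitted effect of over 55% in size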
#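 Cultures pregrown in 2.5% raffinose medium are shifted to minimal medium containing 2% galactose to express toxic FUS. Compounds are tested at several concentrations. After 24hr at 30C, growth is quantified at 600 nm absorbance.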
# Mito fusion yeast: blocks mitochondrial division or promotes mitochondrial fusion; S. cerevisiae fusion-defective mutant growth rescue, CellTiterGlo 48 h; Potency, µM (top dose mostly 46.1 µM), inactives show at the highest dose growth rescue (activation), usual class: activators; 0.23% of 320,000 active; AID 485298; also: % of control where 0% means no effect; nearly all actives have a fitted effect of over 45% in size
#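 S. cerevisiae fusion-defective temperature-sensitive mutants (e.g. fzo1-1, mgm1-5) grown 48 h at 37C in YPEG (ethanol/glycerol non-fermentable) medium with 23 nl compound per well; growth rescue read as CellTiterGlo luminescence.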
# aSyn yeast inh: inhibitors of alpha-synuclein toxicity in yeast; Potency, µM (series often up to 46.1 µM), without a hit: at the top dose growth rescue (activation), actives largely listed as activators; AID 652106; 0.14% of 370,000 active; Yeast expressing alpha-synuclein, growth rescue, BacTiter-Glo, 24 h; also: % of control where 0% means no effect; nearly all actives have a fitted effect of over 65% in size
#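 Screening used galactose-induced yeast with toxic alpha-synuclein levels, exposed to compound for 24 hr at 30 deg C. Cell growth, read with BacTiter-Glo luminescence, gave the measured signal.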
# An asterisk follows results filed as active; i = inactive; ? = inconclusive; / = no result shown; ! = a repeat was not active; [ ] = remark or other dose. Shown are actives, neighbours in structure and some others; about 2.2% of the full set was active somewhere. Calls follow the shape of the dose curve; as a rule, active = well fitted curve in the direction sought with a large enough effect; inconclusive = small, poorly fitted or top-dose-only effect, or another doubt; inactive = no such curve, though single readings can be large; an effect the other way counts as inactive or inconclusive. Potency is read from the fitted curve at half-maximal effect.
SMILES,TDP43 rescue,Abeta yeast res,FUS yeast rescue,Mito fusion yeast,aSyn yeast inh
CC1CC(=O)N(CC(=O)Nc2ccc(F)cc2F)c2ccccc2S1 (configuration not stated),?,i,i,/,-11%
COc1ccc(-n2nc(C(=O)NCC(=O)N3CCCCCC3)c3ccccc3c2=O)cc1,0%,i,i,5%,3%
Cc1cccc(C(C)Nc2ccc([N+](=O)[O-])cn2)c1 (configuration not stated),18µM*,i,i,-4%,0%
CCCCCCCCCCOC(=O)Cn1c(COc2ccccc2C)[n+](C)c2ccccc21,/,i,40µM*,-28%,-52%
S=c1[nH]c2cc(-c3ccccc3)ccc2o1,?,i,i,16µM*,-15%
O=C1c2ccccc2NC(c2ccccc2)N1Cc1ccccc1 (configuration not stated),16µM*,i,i,/,9%
Cc1ccnc(NC(=O)Cc2ccc(-c3ccccc3)cc2)c1,14µM*,i,i,5%,5%
COc1cccc(NC(=O)CCSc2nc(-c3ccco3)cc(C(F)(F)F)n2)c1,0%,i,i,/,/
O=C(/C=C/c1ccco1)NC(=S)Nc1ccccc1N1CCOCC1,25µM*,i,i,-9%,2%
Cn1c2ccccc2c(=O)c2cc(C#Cc3cccc(N)c3)ccc21,13µM*,i,i,?,1%
Cc1ccc(CCNC(=O)c2ccc3c(Cl)c4c(nc3c2)CCCC4)cc1,?,i,i,/,/
COc1ccc(C2C(C(=O)Nc3ccc(C)cc3C)=C(C)Nc3nc(SCc4cccc(C)c4)nn32)c(OC)c1 (configuration not stated),-2%,i,i,/,/
CCc1nc(Nc2cc(OC)ccc2OC)c2oc3ccccc3c2n1,0%,i,i,-14%,-10%
CC(C)CCN(Cc1ccco1)C(=O)c1cc2c(s1)-c1ccccc1OC2,11%,i,i,/,20%
CCn1c(=S)[nH]c2cc(Cl)ccc21,-10%,13µM*,i,-4%,5%
CC(=O)Oc1ccc2c(=O)oc(-c3ccccc3)nc2c1,-17%[1.82 µM],i,i,0%,-6%
CN(CC(=O)Nc1c(Cl)cccc1Cl)C(=O)c1cc(-c2cccs2)nn1-c1ccccc1,13%,i,/,20µM*,-8%
COc1ccccc1CNC(=O)c1ccc2c(c1)OCO2,8%,i,i,3%,1%
CCc1ccc2[nH]c(=O)c(CN(Cc3cccs3)Cc3nnnn3Cc3ccccc3)cc2c1,/,/,/,/,1%
Cc1ccc(CN(Cc2ccco2)C(=O)c2ccc(Cl)cc2)o1,-6%,i,i,/,/
COc1ccc(CNC(=O)c2cc3cc(S(=O)(=O)N4CCCCC4)ccc3n2C)c(OC)c1,15%,i,i,/,/
Cc1cc2nc(-c3ccc(OCc4ccccc4Cl)cc3)cc(C(F)(F)F)n2n1,18%,i,i,/,/
CC(=O)c1c(C)oc2c1C(=O)c1ccccc1C2=O,5µM*,i,/,-2%,-4%
Cc1ccc(S(=O)(=O)Nc2cccc3cccnc23)cc1,35µM*,i,i,0%,?
O=S(=O)(NCCc1csc2nc(-c3ccccc3)nn12)c1cc(F)ccc1F,22µM*,?,i,/,/
SMILES,TDP43 rescue,Abeta yeast res,FUS yeast rescue,Mito fusion yeast,aSyn yeast inh
O=C(COc1ccccc1[N+](=O)[O-])N1CCCc2ccccc21,14%,i,i,10%,16%
COc1ccc(OC)c(NS(=O)(=O)c2ccc(Cl)s2)c1,?,?,i,-23%,14%
Cc1cc(C)n2c(Nc3ccccc3C)c(-c3cccs3)nc2n1,1%,i,i,/,/
COc1ccc(S(=O)(=O)n2oc(=O)cc2-c2ccccc2)cc1,?,i,i,-2%,10%
CC(C(=O)Nc1ccccc1)N1C(=O)c2ccccc2C1=O (configuration not stated),9%,i,i,3%,1%
COc1ccc(CCNC(=O)C(=O)NCC(c2ccco2)S(=O)(=O)c2ccccc2)cc1 (configuration not stated),-1%,i,i,/,/
CC(C)Cc1cc(C(=O)N2CCCC(C(=O)c3cc(F)ccc3F)C2)no1 (configuration not stated),?,i,i,11µM*,-4%
NCC(c1ccccc1)c1c[nH]c2ccccc12 (configuration not stated),-8%[1.82 µM],i,i,-4%,0%
N#C/C(=N\Nc1cccc([N+](=O)[O-])c1)C(=O)c1ccc(Br)cc1,8%,i,i,-4%,-2%
COc1ccc(-c2sc3ccc(OC)cc3c2C#CCCO)cc1,22µM*,i,?,18%,2%
Cc1nc2ccccc2nc1N1CCCCC1,7%,i,i,-3%,-9%
Clc1ccc(-c2nc(N3CCCCC3)nc3ccccc23)cc1,-4%,i,?,35µM*,-14%
O=C(Cc1ccccc1F)Nc1nc(-c2cccs2)cs1,13µM*,i,i,?,-10%
Cc1[nH]c2ccccc2c1/C=N/n1cnnc1,-4%,i,i,1%,-15%
COc1ccc(-c2csc(C(O)c3cccc(OC)c3)n2)cc1 (configuration not stated),20µM*,?,i,/,3.5µM*
CCCCN(CCCC)S(=O)(=O)c1ccc(NC(=O)c2cccs2)cc1,-29%,i,2µM*,14%,-3%
Cc1ccc(S(=O)(=O)NC2c3cccc4cccc(c34)C2Sc2ncccn2)cc1 (configuration not stated),16µM*,i,/,14µM*,2%
O=C(O)CCC(=O)Nc1nc2ccccc2s1,-28%,i,i,-1%,-2%
CC1Cc2ccccc2N1c1ncnc(N)c1[N+](=O)[O-] (configuration not stated),11µM*,i,i,6%,15%
CCCc1nnc(NC(=O)Cn2c(=O)oc3cc(Br)ccc32)s1,-14%,i,i,3%,-13%
COCc1c(C(=O)NCC2COc3ccccc3O2)oc2ccccc12 (configuration not stated),32µM*,i,i,19%,1%
O=S(=O)(NCC(c1cccs1)S(=O)(=O)c1ccccc1)c1ccc(F)c(C(F)(F)F)c1 (configuration not stated),?,i,i,/,/
Cc1ccc(N(C)C(=O)c2ccc3c(Cl)c4c(nc3c2)CCC4)cc1C,25µM*,i,?,?,?
O=c1c2ccccc2ncn1Cc1cccc2ccccc12,11µM*,i,i,22%,19%
Cc1ccc(Cn2ccnc2SCC(=O)Nc2nc3ccccc3s2)cc1,22µM*,i,?,/,/

# Screening results as filed in PubChem.
